Source: PubChem BioAssay
Inconclusive results are not listed. Calls of active or inactive are those of the source.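 How the source made its calls, unless noted: active means aptamer binding inhibition above 30%, about 3 SD of noise from non-fluorescent compounds; inactive means inhibition at or below 30%.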

What was measured:
[1] = yeast TOR pathway RPL19A-GFP modulators, primary screen, cell-based, S. cerevisiae, multiplex flow cytometry (AID 1862; in the data active means percent of DMSO control GFP below about 86%;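 further: lower values mimic rapamycin by blocking the RPL19A rise seen in DMSO cells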); details: S. cerevisiae RPL19A-GFP strain, flow cytometry fluorescence, 3 h; at 10 µM; stronger effect = lower value
[2] = modulators of MEP2-GFP levels in yeast, primary screen, S. cerevisiae, multiplex flow cytometry (AID 1867;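 active means GFP response, as percent of the DMSO control, above the screen-wide mean plus 3 SD, about 139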;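 further: median GFP channel fluorescence of barcode-gated MEP2-GFP cells measured by flow cytometry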); details: S. cerevisiae MEP2-GFP strain, 3 h, at 10 µM, stronger effect = higher value, 100% means same as DMSO wells
[3] = modulators of CIT2-GFP expression in yeast, primary screen, S. cerevisiae, GFP fusion, multiplex flow cytometry (AID 1870;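 active means percent response above a set limit, the screen-wide mean plus 3 SD, cut at about 130% in these data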;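 further: barcoded CIT2-GFP strain pooled with four other GFP strains with rapamycin as positive control; median GFP fluorescence per well over plate mean of DMSO wells so 100% = DMSO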); details: 3 h, at 10 µM, stronger effect = higher value
[4] = modulators of LAP4-GFP expression in yeast, primary screen, S. cerevisiae, multiplex flow cytometry (AID 1873;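 active means GFP signal, as percent of the solvent control, above the screen mean plus 3 SD, about 149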); details: 3 h, at 10 µM, stronger effect = higher value
[5] = modulators of AGP1-GFP expression in yeast TOR pathway, primary screen, cell-based, multiplex flow cytometry, S. cerevisiae (AID 1887;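 active means GFP signal above the screen-wide mean plus 3 SD, that is over about 124.5% of the solvent control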;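 further: AGP1-GFP fusion strain of S. cerevisiae within a five-strain barcoded multiplex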); details: 3 h, at 10 µM, stronger effect = higher value
[6] = inhibitors of CD8+ T cell-vesicle binding, pilot screen, LFA-1/ICAM-1 modulator project, MLPCN validation set, flow cytometry (AID 2523;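 active means response below a set limit, under 55% cells CD8-positive and vesicle-bound, and CD8 cells' 90th-percentile brightness under 279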;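 on vesicle binding response: mean PE anti-B7-1 fluorescence of CD8+ cells relative to row control; 100% = QL9-loaded vesicles with DMSO vehicle in the same plate row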); details: 2C mouse CD8+ T cells, at 7 µM, stronger effect = lower value; double positive events: measured here: CD8+/vesicle+ event percentage
[7] = target: Integrin beta-1 (Homo sapiens) + Integrin alpha-4 (Homo sapiens) (UniProt P13612+P05556); assay: inhibition of HUTS-21 binding to VLA-4, pilot screen, VLA-4 allosteric modulator project, U937 cells, HUTS-21 mAb, flow cytometry, validation set (AID 2674;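 active means inhibition above 50%, about 3 SD of the validation set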;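 further: antibody binding induced by the VLA-4 ligand LDV present at three times its Kd; 0% = LDV ligand with antibody and no compound and 100% = antibody without LDV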); details: HUTS-21 LIBS mAb binding, at 6.7 µM, stronger effect = higher value, binding induced by LDV ligand
Integrin beta-1 (Homo sapiens) + Integrin alpha-4 (Homo sapiens), sequence (P05556 whole entry, looked up): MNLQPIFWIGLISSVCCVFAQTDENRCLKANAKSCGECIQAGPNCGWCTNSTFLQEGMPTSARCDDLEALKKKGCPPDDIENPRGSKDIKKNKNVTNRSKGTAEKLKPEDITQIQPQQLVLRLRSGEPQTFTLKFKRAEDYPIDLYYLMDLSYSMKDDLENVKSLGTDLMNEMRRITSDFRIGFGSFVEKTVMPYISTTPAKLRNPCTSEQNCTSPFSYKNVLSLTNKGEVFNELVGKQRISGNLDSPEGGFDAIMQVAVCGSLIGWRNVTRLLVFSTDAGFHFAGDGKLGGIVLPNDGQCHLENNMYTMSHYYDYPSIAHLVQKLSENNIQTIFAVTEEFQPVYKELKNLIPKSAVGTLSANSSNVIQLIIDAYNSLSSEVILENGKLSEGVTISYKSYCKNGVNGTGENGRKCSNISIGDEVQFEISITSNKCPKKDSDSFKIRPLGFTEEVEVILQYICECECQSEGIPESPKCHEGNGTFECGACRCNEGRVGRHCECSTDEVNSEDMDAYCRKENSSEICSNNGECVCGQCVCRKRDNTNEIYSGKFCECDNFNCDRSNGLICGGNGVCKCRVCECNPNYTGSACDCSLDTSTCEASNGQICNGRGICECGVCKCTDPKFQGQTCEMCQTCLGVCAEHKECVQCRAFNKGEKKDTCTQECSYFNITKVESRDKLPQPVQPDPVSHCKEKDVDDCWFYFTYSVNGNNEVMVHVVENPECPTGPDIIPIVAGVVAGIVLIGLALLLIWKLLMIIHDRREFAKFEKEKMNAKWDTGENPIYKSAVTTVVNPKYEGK
Integrin beta-1 (Homo sapiens) + Integrin alpha-4 (Homo sapiens), sequence (P13612 whole entry, looked up): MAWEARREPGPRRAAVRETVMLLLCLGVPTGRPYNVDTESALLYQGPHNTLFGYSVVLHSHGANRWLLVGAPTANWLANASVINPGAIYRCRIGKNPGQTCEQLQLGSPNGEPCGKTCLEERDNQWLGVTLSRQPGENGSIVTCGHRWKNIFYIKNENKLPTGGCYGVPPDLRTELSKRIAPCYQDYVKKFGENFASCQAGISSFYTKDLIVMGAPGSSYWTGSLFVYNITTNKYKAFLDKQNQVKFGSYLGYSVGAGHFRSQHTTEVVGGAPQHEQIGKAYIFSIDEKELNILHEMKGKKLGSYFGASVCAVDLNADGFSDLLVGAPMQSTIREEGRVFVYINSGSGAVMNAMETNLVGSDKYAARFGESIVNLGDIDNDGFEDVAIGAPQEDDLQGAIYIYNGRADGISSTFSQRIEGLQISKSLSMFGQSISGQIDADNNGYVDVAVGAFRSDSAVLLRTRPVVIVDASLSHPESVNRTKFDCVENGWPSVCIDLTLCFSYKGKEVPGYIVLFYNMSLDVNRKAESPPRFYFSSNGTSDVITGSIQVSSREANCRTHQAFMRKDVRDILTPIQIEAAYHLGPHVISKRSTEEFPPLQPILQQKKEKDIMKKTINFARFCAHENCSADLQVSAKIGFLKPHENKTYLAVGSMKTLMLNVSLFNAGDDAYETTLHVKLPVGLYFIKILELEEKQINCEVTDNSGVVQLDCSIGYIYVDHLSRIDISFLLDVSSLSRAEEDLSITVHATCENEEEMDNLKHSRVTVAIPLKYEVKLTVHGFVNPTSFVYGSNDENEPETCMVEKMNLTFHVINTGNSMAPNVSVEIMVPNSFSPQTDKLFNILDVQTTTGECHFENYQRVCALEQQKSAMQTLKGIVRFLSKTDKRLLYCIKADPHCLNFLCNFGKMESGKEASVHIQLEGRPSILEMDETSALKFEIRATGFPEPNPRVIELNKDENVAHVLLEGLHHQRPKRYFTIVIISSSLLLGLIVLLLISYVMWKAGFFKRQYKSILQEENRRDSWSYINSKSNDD

[8] = superoxide lowering in aged yeast cells, pilot screen, validation compound set (AID 2706;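 active means superoxide response below 65% of plate, a cut near 3 SD across the whole screen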;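 further: yeast exposed to compound for one week at 30 degrees C before staining; 100% = mean of all compound wells on the same plate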); details: S. cerevisiae aging, superoxide DHE fluorescence; at 10 µM; stronger effect = lower value
[9] = target: Beta-adrenergic receptor kinase 1 (Homo sapiens) (UniProt P25098); assay: GRK2 binders displacing RNA aptamer, biochemical, validation, human GRK2, bead flow cytometry (AID 488806); details: bead-bound GRK2, FAM-aptamer displacement, at 10 µM, stronger effect = higher value
Beta-adrenergic receptor kinase 1 (Homo sapiens), sequence (P25098 whole entry, looked up): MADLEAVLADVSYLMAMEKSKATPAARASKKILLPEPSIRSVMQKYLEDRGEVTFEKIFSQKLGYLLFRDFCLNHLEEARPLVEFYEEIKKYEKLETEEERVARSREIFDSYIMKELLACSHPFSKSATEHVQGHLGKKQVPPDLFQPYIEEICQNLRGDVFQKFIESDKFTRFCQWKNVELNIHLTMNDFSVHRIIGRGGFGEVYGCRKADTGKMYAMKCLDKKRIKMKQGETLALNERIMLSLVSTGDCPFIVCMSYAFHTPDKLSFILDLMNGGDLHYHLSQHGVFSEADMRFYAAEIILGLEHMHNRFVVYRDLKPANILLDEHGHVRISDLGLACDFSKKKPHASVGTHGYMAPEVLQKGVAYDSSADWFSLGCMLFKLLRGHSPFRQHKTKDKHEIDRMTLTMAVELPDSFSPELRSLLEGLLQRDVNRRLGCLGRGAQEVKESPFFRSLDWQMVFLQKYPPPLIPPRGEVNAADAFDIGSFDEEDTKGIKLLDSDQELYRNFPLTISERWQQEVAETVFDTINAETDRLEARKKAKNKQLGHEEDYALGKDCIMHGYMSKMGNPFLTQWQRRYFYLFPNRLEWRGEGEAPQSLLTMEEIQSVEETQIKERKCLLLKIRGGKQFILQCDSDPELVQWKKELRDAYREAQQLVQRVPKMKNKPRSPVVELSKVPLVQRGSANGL

[10] = target: Beta-2 adrenergic receptor (Homo sapiens) (UniProt P07550); assay: beta2AR agonists driving receptor internalization, pilot screen, cell-based, FAP fluorogen, flow cytometry, validation set (AID 504459;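 active means percent response above 42, roughly 3 SD of non-fluorescent test compounds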;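 further: agonist-driven loss of surface beta2AR via internalization measured by FAP dye flow cytometry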); details: Am2.2-beta2AR cells, FAP surface receptor flow cytometry; at 10 µM; stronger effect = higher value
Beta-2 adrenergic receptor (Homo sapiens), sequence (P07550 whole entry, looked up): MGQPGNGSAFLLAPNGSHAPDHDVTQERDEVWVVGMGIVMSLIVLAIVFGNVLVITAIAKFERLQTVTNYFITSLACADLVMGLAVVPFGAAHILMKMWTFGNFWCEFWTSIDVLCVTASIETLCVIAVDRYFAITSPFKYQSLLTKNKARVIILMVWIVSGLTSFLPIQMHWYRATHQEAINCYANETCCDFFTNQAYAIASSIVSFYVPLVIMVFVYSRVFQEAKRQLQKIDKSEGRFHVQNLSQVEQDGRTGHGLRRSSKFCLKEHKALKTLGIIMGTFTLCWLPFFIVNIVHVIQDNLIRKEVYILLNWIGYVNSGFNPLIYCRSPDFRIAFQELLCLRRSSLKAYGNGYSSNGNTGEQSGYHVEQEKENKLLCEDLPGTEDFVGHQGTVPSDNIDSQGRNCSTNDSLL

[11] = target: AP-2 complex subunit beta (Homo sapiens) (UniProt P63010); assay: inhibitors of arrestin peptide binding to AP2, pilot screen, biochemical, validation set, GST-AP2 beads, flow cytometry (AID 504541;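 active means inhibition above 54%, about 3 SD of non-fluorescent compounds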;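 further: AP2 carries R879A mutation and is captured from E. coli lysate; bead-bound FITC arrestin peptide fluorescence measuring arrestin peptide binding to AP2; 0% = DMSO wells and 100% = excess unlabeled arrestin peptide control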); details: FITC arrestin peptide, at 10 µM, stronger effect = higher value, AP2 beta2 appendage fragment, R879A mutant
AP-2 complex subunit beta (Homo sapiens), sequence (P63010 whole entry, looked up, the tested form may be a part, one chain of several): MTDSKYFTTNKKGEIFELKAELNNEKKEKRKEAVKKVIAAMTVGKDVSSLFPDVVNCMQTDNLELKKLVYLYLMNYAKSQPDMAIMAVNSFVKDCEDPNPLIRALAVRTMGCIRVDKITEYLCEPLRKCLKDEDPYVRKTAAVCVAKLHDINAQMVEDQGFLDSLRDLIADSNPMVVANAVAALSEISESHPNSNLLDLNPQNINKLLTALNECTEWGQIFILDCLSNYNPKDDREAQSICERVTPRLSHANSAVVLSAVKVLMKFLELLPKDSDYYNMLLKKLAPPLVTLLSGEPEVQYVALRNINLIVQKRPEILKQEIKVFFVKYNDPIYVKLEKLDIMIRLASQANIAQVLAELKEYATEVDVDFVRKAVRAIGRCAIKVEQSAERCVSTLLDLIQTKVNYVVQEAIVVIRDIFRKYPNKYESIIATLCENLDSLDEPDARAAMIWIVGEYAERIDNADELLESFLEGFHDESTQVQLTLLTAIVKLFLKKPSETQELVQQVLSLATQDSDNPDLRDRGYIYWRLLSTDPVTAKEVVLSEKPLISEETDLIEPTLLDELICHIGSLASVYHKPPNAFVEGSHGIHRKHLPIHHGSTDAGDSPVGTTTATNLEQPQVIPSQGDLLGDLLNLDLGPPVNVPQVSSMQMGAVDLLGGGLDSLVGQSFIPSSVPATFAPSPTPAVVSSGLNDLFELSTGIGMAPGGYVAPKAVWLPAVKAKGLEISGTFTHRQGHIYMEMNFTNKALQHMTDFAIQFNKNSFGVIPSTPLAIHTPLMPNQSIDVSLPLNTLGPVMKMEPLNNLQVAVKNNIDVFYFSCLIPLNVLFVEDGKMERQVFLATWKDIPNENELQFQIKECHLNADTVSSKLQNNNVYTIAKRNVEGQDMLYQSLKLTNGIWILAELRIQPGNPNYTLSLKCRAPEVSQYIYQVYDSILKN

[12] = yeast V-ATPase proton transport modulators, S. cerevisiae, pHLuorin, HTS validation (AID 504600; in the data active means response above about 15%;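 further: plate controls were DMSO for no effect and reference compound for full effect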); details: S. cerevisiae pHLuorin cytosolic pH, at 10 µM, stronger effect = higher value
[13] = test system: anti-desmoglein-3 scFv antibody binding to human DSG3; assay: inhibitors of anti-DSG3 scFv binding to DSG3, pilot screen, biochemical, validation compound set, bead-based, flow cytometry (AID 588368;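 active means binding below the plate cutoff, the plate median minus 3 SD, with a reading above zero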;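 further: signal is the median channel fluorescence of bead-bound GFP antibody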); details: Protein G beads, DSG3-Fc, scFv-GFP binding, at 10 µM, stronger effect = lower value
[14] = inhibitors of fungal efflux pumps CDR1, CDR2, MDR1, pilot screen, validation compound set, multiplex, phenotypic (AID 588506;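 active means efflux inhibition above 0.42, the validation set average plus 4 SD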;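 further: Nile Red retained in cells so higher fluorescence means more efflux inhibition; 0 = negative control wells and 1 = enniatin B 25 µM full block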); details: S. cerevisiae pump-expressing triplex, Nile Red efflux flow cytometry; at 10 µM; stronger effect = higher value; the pumps come from Candida albicans
[15] = target: ATP-binding cassette sub-family B member 6 (Homo sapiens) (UniProt Q9NP58); assay: ABCB6 transporter inhibitors, pilot screen, K562-ABCB6 cells, flow cytometry, validation set (AID 588550;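 active means inhibition above the screen-wide mean plus 3 SD, about 51%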;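 further: 0% = DMSO wells and 100% = benzethonium chloride 70 µM positive control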); details: K562-ABCB6 porphyrin accumulation, 1 h, at 10 µM, stronger effect = higher value
ATP-binding cassette sub-family B member 6 (Homo sapiens), sequence (Q9NP58 whole entry, looked up): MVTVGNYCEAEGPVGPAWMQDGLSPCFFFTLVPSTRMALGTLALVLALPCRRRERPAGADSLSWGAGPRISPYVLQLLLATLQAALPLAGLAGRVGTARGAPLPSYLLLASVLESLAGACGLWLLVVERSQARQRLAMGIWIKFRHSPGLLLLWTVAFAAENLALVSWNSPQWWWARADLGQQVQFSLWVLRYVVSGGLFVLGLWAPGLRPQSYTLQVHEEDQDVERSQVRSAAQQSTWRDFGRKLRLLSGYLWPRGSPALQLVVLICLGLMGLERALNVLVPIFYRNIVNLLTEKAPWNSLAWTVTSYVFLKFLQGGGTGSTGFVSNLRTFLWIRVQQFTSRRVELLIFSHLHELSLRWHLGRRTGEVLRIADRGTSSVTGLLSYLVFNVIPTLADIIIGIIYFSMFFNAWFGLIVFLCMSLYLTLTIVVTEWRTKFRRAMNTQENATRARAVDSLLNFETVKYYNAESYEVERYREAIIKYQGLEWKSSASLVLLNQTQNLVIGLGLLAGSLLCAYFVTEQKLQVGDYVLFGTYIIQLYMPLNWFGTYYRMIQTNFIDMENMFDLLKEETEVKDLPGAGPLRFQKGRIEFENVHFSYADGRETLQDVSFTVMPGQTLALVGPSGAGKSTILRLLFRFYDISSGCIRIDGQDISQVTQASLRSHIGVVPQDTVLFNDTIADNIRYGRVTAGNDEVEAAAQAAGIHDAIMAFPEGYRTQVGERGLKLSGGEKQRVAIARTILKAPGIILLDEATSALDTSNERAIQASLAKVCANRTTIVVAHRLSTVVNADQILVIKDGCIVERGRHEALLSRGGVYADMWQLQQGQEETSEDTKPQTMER

[16] = promoters of myeloid differentiation in arrested cells, primary screen, cell-based, GFP/MAC1 double positive, flow cytometry, validation set (AID 588685;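 active means differentiation response of at least 50%, scaled between solvent and reference control, from cells with both markers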;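 further: compound exposure lasts four days before antibody staining and flow analysis; 0% = DMSO wells and 100% = 5 µM fulvestrant positive control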); details: ER-HoxA9 marrow cells, stronger effect = higher value, normalized: vehicle 0, fulvestrant 100

Compound | percent of DMSO control GFP [1] | GFP response vs DMSO [2] | percent response of DMSO control [3] | GFP response vs DMSO [4] | GFP response, % of DMSO [5] | double positive events [6] [%] | vesicle binding response [6] | inhibition [7] | superoxide response (% of plate) [8] | aptamer binding inhibition [9] | response [10] | inhibition [11] | response [12] | binding (% of control) [13] | efflux inhibition (fraction of control) [14] | inhibition [15] | differentiation response [16]
CC(=O)C1=C(O)C(=O)OC1c1ccc(C)cc1 (stereo not drawn) | 97.1% (inactive) | 119% (inactive) | 91% (inactive) | 132% (inactive) | 106% (inactive) | 61 | 147% (inactive) | 17.3% (inactive) | 103% (inactive) | 2% (inactive) | -1.67% (inactive) | 21.9% (inactive) | -0.38% (inactive) | 101% (inactive) | -0.06 (inactive) | 7% (inactive) | 5.6% (inactive)
O=C(CN1CCN(Cc2ccccc2)CC1)N1CCCc2c1c(=O)oc1ccc(O)cc21 | 93.3% (inactive) | 127% (inactive) | 108% (inactive) | 77.6% (inactive) | 84.3% (inactive) | 53 | 202% (inactive) | -11% (inactive) | 107% (inactive) | -3% (inactive) | -14.1% (inactive) | 9.01% (inactive) | -1.88% (inactive) | 109% (inactive) | -0.31 (inactive) | 3% (inactive) | 8.19% (inactive)
O=C(c1ccco1)N(CCC(c1ccccc1)c1ccco1)Cc1ccco1 (stereo not drawn) | 103% (inactive) | 95.2% (inactive) | 106% (inactive) | 99.9% (inactive) | 104% (inactive) | 80 | 8050% (inactive) | -1.79% (inactive) | 104% (inactive) | 5% (inactive) | 6.76% (inactive) | 3.27% (inactive) | -0.61% (inactive) | 99.7% (inactive) | 0.15 (inactive) | -3% (inactive) | -13.6% (inactive)
NC(N)=N/N=C/c1ccc(OS(=O)(=O)c2ccccc2)cc1 | 102% (inactive) | 101% (inactive) | 101% (inactive) | 90.4% (inactive) | 102% (inactive) | 61.3 | 141% (inactive) | 17.7% (inactive) | 93.2% (inactive) | -12% (inactive) | 13.2% (inactive) | -0.93% (inactive) | -4.93% (inactive) | 107% (inactive) | -0.03 (inactive) | 11% (inactive) | 4.2% (inactive)
COc1cc2c(cc1NCc1ccc3c(c1)OCO3)oc1ccccc12 | 99.6% (inactive) | 133% (inactive) | 112% (inactive) | 88% (inactive) | 89.4% (inactive) | 64 | 167% (inactive) | 1.61% (inactive) | 99.1% (inactive) | 0% (inactive) | 4.3% (inactive) | 47.4% (inactive) | 8.06% (inactive) | 103% (inactive) | 0.37 (inactive) | 0% (inactive) | 8.19% (inactive)
CN(C)CCC=C1c2ccccc2CCc2ccccc21 | 93.9% (inactive) | 105% (inactive) | 93.9% (inactive) | 113% (inactive) | 95.4% (inactive) | 60.1 | 227% (inactive) | 6.4% (inactive) | 101% (inactive) | 2% (inactive) | -0.14% (inactive) | -8.77% (inactive) | 6.98% (inactive) | 101% (inactive) | -0.17 (inactive) | 6% (inactive) | -24.8% (inactive)
COc1ccc2[nH]c3c(=O)n(/N=C/[C@H]4C(C)C=C(C)CC4C)c(=O)[nH]c3c2c1 (stereo partly drawn) | 99.9% (inactive) | 109% (inactive) | 92% (inactive) | 107% (inactive) | 102% (inactive) | 57.4 | 6260% (inactive) | 6.4% (inactive) | 95.3% (inactive) | 3% (inactive) | 5.28% (inactive) | 32.4% (inactive) | -6.18% (inactive) | 98.7% (inactive) | 0.22 (inactive) | 1% (inactive) | -28% (inactive)
COc1ccc(-c2c[n+](CC(=O)OC3CC(C)CCC3C(C)C)c3n2CCC3)cc1 (stereo not drawn) | 99.5% (inactive) | 105% (inactive) | 102% (inactive) | 97% (inactive) | 98.6% (inactive) | 57.8 | 42.8% (inactive) | 5.61% (inactive) | 97.3% (inactive) | -6% (inactive) | -0.25% (inactive) | -5.29% (inactive) | 8.78% (inactive) | 108% (inactive) | 0.28 (inactive) | 6% (inactive) | -3.11% (inactive)
CN(C)CC/C=C1\c2ccccc2Sc2ccc(Cl)cc21 | 104% (inactive) | 110% (inactive) | 103% (inactive) | 106% (inactive) | 106% (inactive) | 64.5 | 157% (inactive) | 9.63% (inactive) | 88.7% (inactive) | -5% (inactive) | 19.9% (inactive) | 54.9% (active) | -15.9% (inactive) | 106% (inactive) | 0.08 (inactive) | 9% (inactive) | -17.7% (inactive)
Cc1cccc(NC(=O)c2cc3ccccc3o2)c1 | 94.6% (inactive) | 115% (inactive) | 112% (inactive) | 90.8% (inactive) | 86.3% (inactive) | 69.2 | 162% (inactive) | 5.49% (inactive) | 90.5% (inactive) | 2% (inactive) | -1.7% (inactive) | 1.31% (inactive) | -0.5% (inactive) | 102% (inactive) | -0.24 (inactive) | 17% (inactive) | 3.28% (inactive)
CC(C[N+](C)(C)C)OC(N)=O (stereo not drawn) | 100% (inactive) | 98.6% (inactive) | 89.9% (inactive) | 104% (inactive) | 110% (inactive) | 66.5 | 164% (inactive) | 11.7% (inactive) | 96.5% (inactive) | 2% (inactive) | -16.4% (inactive) | -15.8% (inactive) | 0.77% (inactive) | 103% (inactive) | 0.08 (inactive) | 12% (inactive) | 0% (inactive)
CCOC(=O)C(NC(=O)CCC(=O)Nc1ccc(S(N)(=O)=O)cc1)C(O)c1ccccc1 (stereo not drawn) | 96.5% (inactive) | 103% (inactive) | 100% (inactive) | 106% (inactive) | 101% (inactive) | 57.6 | 361% (inactive) | 15.1% (inactive) | 102% (inactive) | 6% (inactive) | -25.5% (inactive) | 5.81% (inactive) | -6.43% (inactive) | 101% (inactive) | 0 (inactive) | 7% (inactive) | -7.94% (inactive)
COc1ccc(C(=O)N2c3cc4c(cc3C(C)=CC2(C)C)OCO4)cc1 | 97.8% (inactive) | 103% (inactive) | 98.9% (inactive) | 116% (inactive) | 93.4% (inactive) | 56.6 | 40.1% (inactive) | -2.53% (inactive) | 98.5% (inactive) | 5% (inactive) | 4.24% (inactive) | -10.4% (inactive) | -0.49% (inactive) | 96.1% (inactive) | -0.04 (inactive) | 10% (inactive) | -1.71% (inactive)
COc1cc2c(cc1OC)/C(=C/c1ccc(Cl)cc1)C(=O)OC2 | 87.8% (inactive) | 108% (inactive) | 95.2% (inactive) | 83.1% (inactive) | 85.7% (inactive) | 63.9 | 155% (inactive) | -7.12% (inactive) | 95.8% (inactive) | 4% (inactive) | -8.94% (inactive) | 10.1% (inactive) | -2.13% (inactive) | 104% (inactive) | 0.3 (inactive) | 1% (inactive) | -2.46% (inactive)
COC1CCN(Cc2cn(Cc3ccccc3)nc2-c2cc3ccccc3o2)CC1 | 105% (inactive) | 93% (inactive) | 102% (inactive) | 89.4% (inactive) | 98.9% (inactive) | 61.8 | 243% (inactive) | 22.4% (inactive) | 104% (inactive) | 0% (inactive) | 8.96% (inactive) | 9.94% (inactive) | -0.82% (inactive) | 105% (inactive) | -0.14 (inactive) | 12% (inactive) | -9.53% (inactive)
COc1ccc(Br)cc1C(=O)Nc1ccc(C(=O)O)cc1 | 107% (inactive) | 105% (inactive) | 88.4% (inactive) | 127% (inactive) | 68.8% (inactive) | 63.9 | 240% (inactive) | -0.45% (inactive) | 97.6% (inactive) | 3% (inactive) | -0.63% (inactive) | -7.7% (inactive) | 1.41% (inactive) | 96.3% (inactive) | -0.04 (inactive) | -4% (inactive) | 5.13% (inactive)
COC(=O)CN1C(=S)N(c2ccc(F)cc2)C(=O)C1CC(=O)Nc1ccccc1 (stereo not drawn) | 99.7% (inactive) | 101% (inactive) | 102% (inactive) | 120% (inactive) | 118% (inactive) | 57.4 | 189% (inactive) | 11.7% (inactive) | 103% (inactive) | 1% (inactive) | -25.4% (inactive) | 0.21% (inactive) | 0.96% (inactive) | 101% (inactive) | 0 (inactive) | -3% (inactive) | -10.9% (inactive)
N#C/C(=C/c1ccccc1)C(=O)NCc1ccccc1 | 97.4% (inactive) | 108% (inactive) | 101% (inactive) | 106% (inactive) | 102% (inactive) | 58 | 197% (inactive) | 7.76% (inactive) | 95.8% (inactive) | 0% (inactive) | -0.74% (inactive) | 8.66% (inactive) | -0.63% (inactive) | 101% (inactive) | -0.06 (inactive) | 3% (inactive) | -18.4% (inactive)
NNC(=O)c1ccncc1 | 102% (inactive) | 113% (inactive) | 93.9% (inactive) | 117% (inactive) | 105% (inactive) | 61.7 | 175% (inactive) | -14.1% (inactive) | 90.8% (inactive) | 4% (inactive) | -10.5% (inactive) | -2.19% (inactive) | 2.56% (inactive) | 98.4% (inactive) | -0.1 (inactive) | 1% (inactive) | -2.4% (inactive)
